# Hit rate of the full screen: of about 76,000 compounds, about 1,900 (2.5%) were called active. Not shown: some 5% with an inconclusive outcome. The sample holds actives, similar compounds and a random draw of the others, so the mix is not that of the screen. Values without a mark were called inactive. The call rests on the fitted dose curve; in most records, active means well fitted inhibition curve with a large enough effect; inconclusive means small, poorly fitted or top-dose-only effect; inactive means flat fitted curve, though single readings scatter.
# Target: Luciferin 4-monooxygenase (Photinus pyralis) (UniProt P08659)
# Assay: Firefly luciferase inhibition profiling of diverse chemical library using quantitative high-throughput screening; further: nearly all actives have a fitted effect of over 65% in size
# Settings: purified P. pyralis luciferase, luminescence, biochemical; series mostly up to 115 µM; activity change, negative = inhibition: at the top concentration
# Method in brief: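 Biochemical qHTS: compound (6-point titration) added to 10uM D-luciferin plus 10uM ATP in Tris acetate pH 7.5 buffer with Mg, Tween-20 and BSA, then purified enzyme at 10nM; light output imaged.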
# On the % scale 0 is the no-effect control and ±100 the full control effect; potency means the concentration at half of the fitted maximal effect.
# Luciferin 4-monooxygenase (Photinus pyralis), sequence (P08659 whole entry, looked up): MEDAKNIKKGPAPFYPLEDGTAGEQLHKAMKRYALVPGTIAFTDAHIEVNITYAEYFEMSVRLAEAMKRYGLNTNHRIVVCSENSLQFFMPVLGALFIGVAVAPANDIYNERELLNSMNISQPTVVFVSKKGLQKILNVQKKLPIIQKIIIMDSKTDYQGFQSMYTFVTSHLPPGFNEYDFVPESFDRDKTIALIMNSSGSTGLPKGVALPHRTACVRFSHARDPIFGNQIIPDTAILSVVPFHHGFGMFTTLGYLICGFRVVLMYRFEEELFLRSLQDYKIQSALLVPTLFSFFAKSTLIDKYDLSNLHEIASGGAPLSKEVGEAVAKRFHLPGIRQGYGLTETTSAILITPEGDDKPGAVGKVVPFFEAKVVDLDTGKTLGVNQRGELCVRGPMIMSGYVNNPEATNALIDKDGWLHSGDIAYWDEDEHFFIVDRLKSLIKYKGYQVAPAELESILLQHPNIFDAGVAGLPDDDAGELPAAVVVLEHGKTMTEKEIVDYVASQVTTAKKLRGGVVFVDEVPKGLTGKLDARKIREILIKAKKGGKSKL
Structure (SMILES),"activity change, negative = inhibition",Potency
COCc1nc(C2CC(NC(=O)c3cc(-c4ccsc4)n[nH]3)C2)cc(=O)[nH]1 (stereo unspecified),–,28.2 µM (active)
CC(C)CN1CCN(C2CCOC3(CCN(C(=O)C4CCCC4)CC3)C2)CC1 (stereo unspecified),-1.21%,–
COc1cccc(-c2cc(C(=O)NCc3cc(C)on3)c3c(c2)N(C)CCO3)c1OC,-9.08% [at 172 µM],–
COc1ccccc1Nc1cnc2ccc(-c3ccc(OC)c(OC)c3)nn12,-11% [at 172 µM],–
CN(C)c1ccc(CN2CCC3(CC(Cc4ccccc4)=NO3)C2)cc1 (stereo unspecified),-1.37%,–
O=C(NCc1ccccc1)NC1CCc2nn(CC3CC3)c(=O)n2CC1 (stereo unspecified),-2.7%,–
COc1ccc(C)cc1NC(=O)Nc1cccc(-c2ccc(N3CCCCC3)nn2)c1,–,0.282 µM (active)
Clc1ccc2oc([C@H]3CCN(Cc4ccccc4)C3)nc2c1,–,20 µM (active)
O=C(NCC1CC1)c1nc2c(o1)CCN(Cc1cccc(F)c1F)CC2,11.9% [at 172 µM],–
CC(C)CC(=O)N1CCC(c2noc(-c3cnccn3)n2)C1 (stereo unspecified),6.76%,–
CCN1c2cc(C(=O)Nc3ccc(F)c(C)c3)ccc2C(=O)N2CCCCC21 (stereo unspecified),-21.7%,–
Cc1cccc(CN2C[C@@H]3C(=O)N(Cc4ccc5c(c4)OCO5)C(=O)[C@@H]3C2)c1,6.64%,–
Cc1nn(-c2ccc(C(C)(C)C)cc2)c(C)c1[C@@H]1C=C[C@@H](NC(=O)c2ccco2)C1,–,14.1 µM (active)
Cc1nnn2c(C(=O)NC3CC3)cccc12,–,7.08 µM (active)
CN(CCc1cn[nH]c1)c1ccc(-c2nc(-c3ccccc3F)no2)cn1,–,0.631 µM (active)
CCNC(=O)C1C(c2cccc(NC(=O)c3ccc(OC)cc3)c2)OC(=O)N1Cc1ccc(C)cc1 (stereo unspecified),–,11.2 µM (active)
O=C(Nc1ccc([C@@H](O)[C@H]2COCC(=O)N2Cc2ccccc2F)cc1)c1ccccc1,-24.9% [at 172 µM],–
Cc1ccc(-c2cn3c(n2)CO[C@@H](CNS(=O)(=O)c2cccs2)C3)cc1,-16.3% [at 172 µM],–
Cc1ccc(C(=O)Nc2ccc3c(N4CCCCC4)ncnc3c2)s1,–,22.4 µM (active)
Cc1ccc(C(=O)Nc2ccc3ncnc(N4CCCCC4)c3c2)s1,-15%,–
COc1ccc(CN2CCc3nn(CC4CC4)c(=O)n3CC2)cc1,-11%,–
O=C(Cc1cccc(Cl)c1)N1CCC([C@@H]2CNC[C@H]2CO)CC1,1.45%,–
COc1cccc(C(O)c2nc(C(=O)Nc3ccccc3)c(C)o2)c1 (stereo unspecified),9.73% [at 172 µM],–
c1c[nH]c(CNC[C@H]2Cn3ccnc3CO2)n1,-3.28% [at 230 µM],–
NC(=O)c1cccc(-c2ncc3c(n2)OCCN(c2cccc(C(F)(F)F)c2)C3=O)c1,-1.05% [at 172 µM],–
O=C(NCc1ccnc2[nH]ccc12)c1ccccn1,–,28.2 µM (active)

Structure (SMILES),"activity change, negative = inhibition",Potency
CN(C)Cc1nnc(C2CCCN(C(=O)C3(N)CCNCC3)C2)n1C (stereo unspecified),-2.13%,–
COc1nccc(N2CCC(CC(=O)NCc3ccc(F)cc3Cl)CC2)n1,-5.33%,–
COc1ccc(OC)c(S(=O)(=O)N2CCCCCCNC(=O)CC2c2ccccc2)c1 (stereo unspecified),-6.43%,–
CC[C@H]1CN(C(=O)Nc2ccccc2)CC[C@H]1CC(=O)Nc1ccccc1,-7.47% [at 172 µM],–
CC(C)NC(=O)N1CCN2C(=O)N(Cc3ccc(F)cc3)C[C@H]2C1,-4.21% [at 172 µM],–
C[S+](=O)([O-])c1cccc(-c2ncc3c(n2)OCCN(Cc2ccc(F)cc2F)C3=O)c1,-3.96%,–
CC(=O)N1CCc2[nH]cnc2C12CCN(C(=O)C(C)Oc1ccccc1)CC2 (stereo unspecified),3.66%,–
CN1CCN(C2CCOC3(CCN(C(=O)c4cccc5[nH]ccc45)CC3)C2)CC1 (stereo unspecified),0%,–
O=C(NCc1cccs1)c1ccc2c(c1)OCCN(c1ccccc1)C2,9.82% [at 172 µM],–
CCN1c2cc(C(=O)Nc3ccc(OC)c(F)c3)ccc2C(=O)N2CCCCC21 (stereo unspecified),-15.5%,–
COc1ccc(S(=O)(=O)N2CCc3c(C(=O)NCc4ccncc4)cccc32)cc1,-14.8%,–
CN(CCCNC1CCC2(CCNCC2)CC1)c1ccccc1,-8.04%,–
O[C@H]1CC[C@@H](Cc2cc(-c3ccccc3)on2)O[C@@H]1CNCc1ccccc1,-0.0028% [at 172 µM],–
CC(C)Oc1cccc(-c2nc(C(=O)NCc3ccc(F)cc3)cs2)c1,-8.88%,–
Cc1ccccc1CNC(=O)c1ccc2c(c1)N(C)C1CCCCN1C2=O (stereo unspecified),-12.7%,–
Cc1ncoc1C(=O)N1CCCn2ccnc2C1c1ccccc1 (stereo unspecified),-3.94%,–
Cc1nc(-c2ccc(F)cc2)n(Cc2cccc(Cl)c2)c(=O)c1CCO,0.119%,–
CCn1cnnc1CC1CCN(C(=O)C2CCN(Cc3nc(-c4cccc(C)c4)oc3C)CC2)CC1,1.99%,–
COc1cccc(-c2ncc3c(n2)OCCN(Cc2ccc(F)cc2F)C3=O)c1OC,-12.3% [at 172 µM],–
Cc1cccc(NC(=O)C2CC(=O)N(c3n[nH]c4ccccc34)C2)n1 (stereo unspecified),-2.55%,–
CCN(CC)CC[C@H]1CN(C(=O)c2ccc(N(C)C)cc2)CC[C@H]1CC(=O)O,-2.45% [at 172 µM],–
COc1ccc2[nH]c(C(=O)N[C@@H]3CN(S(C)(=O)=O)C[C@H]3CN(C)C)cc2c1,-2.7%,–
O=C1c2cnc(-c3ccc(Cl)cc3)nc2OCCN1Cc1ccccc1,-38% [at 172 µM],–
COCc1nncn1C1CCN(C(=O)c2ccccc2F)CC1,7.93%,–
CC(=O)Nc1ccc(CN2CCCC3(CC(c4cccc(C(F)(F)F)c4)=NO3)C2)cc1 (stereo unspecified),3.04%,–
